Activity calls are given as the source filed them.
Further: test concentration not given here.

One assay in a line: A549 lung cancer cell viability effects, profiling panel, resazurin fluorescence, 24 h, PK04 Diversity Set (AID 1171). The note with it: higher = more signal, called active from +8 up or from −8 down. In general terms: Alamar Blue is a resazurin reagent that responds to reducing activity.
Regarding `Oc1ccc2cc[n+](Cc3sc4ccccc4c3Cl)cc2c1`, the z-score was -0.655 (inactive).

Turning to `COC(=O)C(CC#Cc1ccc2c(c1)[C@]1(C(=O)N2)[C@H](c2ccc(OCCO)cc2)N2[C@H](c3ccccc3)[C@H](c3ccccc3)OC(=O)[C@H]2[C@@H]1C(=O)N1CCc2cc(OC)c(OC)cc2C1)C(=O)OC`, the z-score was 0.161 (inactive). Same read-out and setting: next, `COc1ccc(CCNC(=O)[C@@]2(Sc3ccc(C)cc3)CC(=O)N(C(C)C)[C@@H]2c2ccc(CO)cc2I)cc1`: -0.192 (inactive); `CN(C)CCCC[C@@H]1NC(=O)[C@@H]2C[C@H](C(=O)NCCCCCCN)[C@H](c3cccc(OCCO)c3)N2C1=O`: -0.511 (inactive); `C=CCN1C(=O)[C@]2(O[C@H](CCn3cc([C@H](O)c4ccccc4)nn3)[C@@H]([Si](C)(C)c3ccc(OC)cc3)[C@@H]2C)c2ccccc21`: -1.75 (inactive).

For the compound `COC(=O)C(CC#Cc1ccc2c(c1)[C@]1(C(=O)N2)[C@H](C(=O)Nc2nc3ccccc3s2)[C@H]2C(=O)O[C@H](c3ccccc3)[C@H](c3ccccc3)N2[C@@H]1c1ccc(O)cc1)C(=O)OC`, the z-score is 0.502 (inactive). Consider `COc1cc2c(cc1O)C(c1cccs1)N(C)CC2` (stereo not given), for which the z-score was -0.568 (inactive). On the same count and under the same terms, next, `C=CC[C@]1(C(=O)NCc2ccccc2)N=C(c2ccc(OCCCO)cc2)O[C@H]1c1ccccc1N=[N+]=[N-]`: -0.888 (inactive); `O=C(c1ccccc1)N1Cc2ccccc2C[C@@]2(COC(c3ccc(OCCCO)cc3)=N2)C1=O`: 2.08 (inactive). As for `C=C[C@H](C)[C@@H](OC(=O)Nc1ccc(OC)cc1)c1ccc(O)c2ccccc12`, the z-score is -1.12 (inactive).

For the compound `CCC(CC)C(O)C1C=CC2C(=O)NC(=O)C2N1Nc1ccc(Cl)cc1Cl` (stereo not given), the z-score is -0.929 (inactive). Still for that read-out and setting: next, `COc1ccc(C#Cc2ccc3c(c2)[C@]2(C(=O)N3)[C@H](c3ccccc3OCCO)N3[C@H](c4ccccc4)[C@H](c4ccccc4)OC(=O)[C@H]3[C@@H]2C(=O)Nc2nc3ccccc3s2)cc1`: -2.07 (inactive); `O=C(CS)NCCCCCCNC(=O)[C@@H]1C[C@@H]2C(=O)N[C@@H](Cc3ccccc3)C(=O)N2[C@@H]1c1cccc(OCCO)c1`: -0.436 (inactive).

`CC(C)N1C(=O)c2ccccc2[C@](C)(C(=O)NCCN2CCOCC2)[C@@H]1c1ccc(CO)cc1`: the z-score was 0.0569 (inactive). The same measure, in the same setting: next, `CCCC=C(CCC)[C@@H](NC(=O)c1cccs1)c1ccc(C(F)(F)F)cc1`: 1.73 (inactive).

On to `C[N+](C)(C)CCCCNC(=O)[C@@H]1C[C@@H]2C(=O)N[C@@H](Cc3ccccc3)C(=O)N2[C@@H]1c1cccc(OCCO)c1`, for which the z-score is -0.337 (inactive). The same measure, in the same setting: next, `Cc1ccc(S[C@]2(C(=O)NC3CC3)CC(=O)N(Cc3ccccc3)[C@@H]2c2ccc(CO)cc2I)cc1`: 0.618 (inactive). The same measure, in the same setting: next, `CCOC(=O)C1=C[C@@H](C(C)(C)C)N(S(=O)(=O)c2ccc(C)cc2)[C@H]1c1ccc(F)cc1`: 0.627 (inactive); `COc1ccc(C(O)C2C=CC3C(=O)N(Cc4ccccc4)C(=O)C3N2n2cnnc2)cc1OCc1ccccc1` (stereo not given): 0.18 (inactive).

Take `CC1CC/C=C\[C@H]2OC34C=CCN(C(C)(C)C)C(=O)[C@H]3N(CCO)C(=O)[C@@H]4C2C(=O)O1` (stereo not given in full): the z-score was 0.283 (inactive).

A further assay is described as follows: HepG2 liver cancer cell viability effects, profiling panel, resazurin fluorescence, 24 h, PK04 Diversity Set (AID 1172). The note with it: higher = more signal.
Compound `CC(=O)NCCCC[C@@H]1NC(=O)[C@@H]2C[C@H](C(=O)NCCCCCNC(=O)CS)[C@H](c3cccc(OCCO)c3)N2C1=O` registered a z-score of 0.77. Still for that read-out and setting: next, `COc1ccccc1CN1C(=O)c2ccccc2[C@@]2(Cc3ccccc3N(CC(C)C)C2=O)[C@@H]1c1ccc(CO)cc1`: -0.593. With `CC(CO)N1C(=O)[C@@H]2C3C(=O)OCCC/C=C\[C@H]3OC23C=CCN(C(C)(C)C)C(=O)[C@@H]13` (stereo not given in full), the z-score is -0.181. With `CC1(C)[C@@H]2CC(C(O)C3C=CC4C(=O)N(Cc5ccccc5)C(=O)C4N3n3cnnc3)=C[C@H]1C2` (stereo not given in full), the z-score amounted to 0.883. `O=C1C[C@@](C(=O)NC2CC2)(c2ccc([N+](=O)[O-])cc2)[C@@H](c2ccc(CO)cc2I)N1C1CCCCC1`: the z-score came to 0.0684.

With `NC(=O)NCC#Cc1ccc2c(c1)[C@]1(C(=O)N2)[C@H](C(=O)Nc2nc3ccccc3s2)[C@H]2C(=O)O[C@H](c3ccccc3)[C@H](c3ccccc3)N2[C@@H]1c1ccccc1OCCO`, the z-score is 0.446. Same read-out and setting: next, `O=C1c2ccccc2[C@](Cc2ccccc2I)(C(=O)NCC(F)(F)F)[C@H](c2ccc(CO)cc2)N1Cc1ccccc1Cl`: 1.08; `CCC[C@@H]1C[C@@]1(CCC)[C@@H](NS(=O)(=O)c1cccc2cccnc12)c1ccc(Cl)cc1`: -0.0373.

As for `CCCC[C@@H]1C[C@H]1[C@@H](NC(=O)c1ccco1)c1ccc(-c2ccccc2)cc1`, the z-score is -0.9. Still for that read-out and setting: next, `Cc1ccc(S[C@]2(C(=O)NCCCN(C)C)CC(=O)N(Cc3cc(C(F)(F)F)cc(C(F)(F)F)c3)[C@@H]2c2ccc(CO)cc2)cc1`: -0.144; `C=C[C@@H](COC(=O)OC(C)(C)C)N(Cc1ccc(OC)cc1)S(=O)(=O)c1ccc(Br)cc1`: 0.163. On the same count and under the same terms, next, `COCCOC(=O)N1C(=O)[C@@]2(c3cc(C#CCC(C(=O)OC)C(=O)OC)ccc31)[C@H](C(=O)N1CCN(c3ncccn3)CC1)[C@H]1C(=O)O[C@H](c3ccccc3)[C@H](c3ccccc3)N1[C@@H]2c1ccccc1OCCO`: -0.354; `CN1C(=O)C2C=CC(C(O)c3ccccc3)N(N(c3ccccc3)c3ccccc3)C2C1=O` (stereo not given): -0.112. Still for that read-out and setting: next, `COc1ccc([Si](C)(C)[C@H]2[C@H](CC(=O)N3Cc4ccccc4C[C@H]3CO)O[C@@]3(C(=O)N(Cc4cccc(N5CCC5=O)c4)c4ccccc43)[C@@H]2C)cc1`: -0.774; `C=CCC(OC(C)=O)[C@@H]1[C@@H](N(Cc2ccc(-c3cccc(C(F)(F)F)c3)o2)C(=O)c2ccc(C)cc2)c2cc(OCCCO)ccc2N1C(=O)Cc1ccc2ccccc2c1` (stereo not given in full): 0.358. In turn, `Oc1ccc2cc[n+](Cc3sc4ccccc4c3Cl)cc2c1` showed a z-score of -1.23.

`COC(=O)C(CC#Cc1ccc2c(c1)[C@]1(C(=O)N2)[C@H](c2ccc(OCCO)cc2)N2[C@H](c3ccccc3)[C@H](c3ccccc3)OC(=O)[C@H]2[C@@H]1C(=O)N1CCc2cc(OC)c(OC)cc2C1)C(=O)OC` gave a z-score of 0.399. `COc1ccc(CCNC(=O)[C@@]2(Sc3ccc(C)cc3)CC(=O)N(C(C)C)[C@@H]2c2ccc(CO)cc2I)cc1`: the z-score turned out to be 0.104. For the compound `CN(C)CCCC[C@@H]1NC(=O)[C@@H]2C[C@H](C(=O)NCCCCCCN)[C@H](c3cccc(OCCO)c3)N2C1=O`, the z-score was -0.06. Turning to `C=CCN1C(=O)[C@]2(O[C@H](CCn3cc([C@H](O)c4ccccc4)nn3)[C@@H]([Si](C)(C)c3ccc(OC)cc3)[C@@H]2C)c2ccccc21`, the z-score is -1.25. For `COC(=O)C(CC#Cc1ccc2c(c1)[C@]1(C(=O)N2)[C@H](C(=O)Nc2nc3ccccc3s2)[C@H]2C(=O)O[C@H](c3ccccc3)[C@H](c3ccccc3)N2[C@@H]1c1ccc(O)cc1)C(=O)OC`, the z-score came out at 0.793. Still for that read-out and setting: next, `COc1cc2c(cc1O)C(c1cccs1)N(C)CC2` (stereo not given): -0.493; `C=CC[C@]1(C(=O)NCc2ccccc2)N=C(c2ccc(OCCCO)cc2)O[C@H]1c1ccccc1N=[N+]=[N-]`: -0.0155; `O=C(c1ccccc1)N1Cc2ccccc2C[C@@]2(COC(c3ccc(OCCCO)cc3)=N2)C1=O`: 1.05.

On to `C=C[C@H](C)[C@@H](OC(=O)Nc1ccc(OC)cc1)c1ccc(O)c2ccccc12`, for which the z-score is -1.31. Regarding `CCC(CC)C(O)C1C=CC2C(=O)NC(=O)C2N1Nc1ccc(Cl)cc1Cl` (stereo not given), the z-score is -1.82.

In turn, `COc1ccc(C#Cc2ccc3c(c2)[C@]2(C(=O)N3)[C@H](c3ccccc3OCCO)N3[C@H](c4ccccc4)[C@H](c4ccccc4)OC(=O)[C@H]3[C@@H]2C(=O)Nc2nc3ccccc3s2)cc1` had a z-score of -0.927. `O=C(CS)NCCCCCCNC(=O)[C@@H]1C[C@@H]2C(=O)N[C@@H](Cc3ccccc3)C(=O)N2[C@@H]1c1cccc(OCCO)c1` returned a z-score of 0.531. `CC(C)N1C(=O)c2ccccc2[C@](C)(C(=O)NCCN2CCOCC2)[C@@H]1c1ccc(CO)cc1` returned a z-score of 0.0412. In turn, `CCCC=C(CCC)[C@@H](NC(=O)c1cccs1)c1ccc(C(F)(F)F)cc1` registered a z-score of 0.74. Same read-out and setting: next, `C[N+](C)(C)CCCCNC(=O)[C@@H]1C[C@@H]2C(=O)N[C@@H](Cc3ccccc3)C(=O)N2[C@@H]1c1cccc(OCCO)c1`: -0.278. Still for that read-out and setting: next, `Cc1ccc(S[C@]2(C(=O)NC3CC3)CC(=O)N(Cc3ccccc3)[C@@H]2c2ccc(CO)cc2I)cc1`: 0.417. Still for that read-out and setting: next, `CCOC(=O)C1=C[C@@H](C(C)(C)C)N(S(=O)(=O)c2ccc(C)cc2)[C@H]1c1ccc(F)cc1`: -0.457; `COc1ccc(C(O)C2C=CC3C(=O)N(Cc4ccccc4)C(=O)C3N2n2cnnc2)cc1OCc1ccccc1` (stereo not given): -0.299; `CC1CC/C=C\[C@H]2OC34C=CCN(C(C)(C)C)C(=O)[C@H]3N(CCO)C(=O)[C@@H]4C2C(=O)O1` (stereo not given in full): 0.488.

For the origin of these results see PubChem BioAssay.
